Source: PubChem (Johns Hopkins Ion Channel Center)
KCNQ2 inh: rat KCNQ2 potassium channel inhibitors, primary screen, cell-based, CHO-K1, FluxOR thallium flux, B-score; 20 min; active compounds read low; B-score at 10 µM; 310,000 compounds, 1.1% hits; AID 2156, 2009;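 active = fluorescence ratio B-score at most minus 3 library SDs, with starting brightness B-score within 2 library SDs, cut at about -5.5 in these data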
KCNQ2 pot: potentiators of rat KCNQ2 potassium channel; CHO-K1 KCNQ2, FluxOR thallium flux fluorescence; active compounds read high; B-score at 10 µM; 310,000 compounds, 0.54% hits; AID 2239, 2010;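 active = fluorescence ratio B-score at least 3 SD of library B-scores, with initial fluorescence B-score within 3 of them, cut at about 5.3 in these data; same plate scores as AID 2156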;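 note: B-score of peak minus minimum over baseline fluorescence ratio after K+ and Tl+ stimulus; positive B-score means potentiation of KCNQ2 with more thallium influx and brighter signal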
Kir21 conf inh: mouse Kir2.1 channel blockers, retest, confirmation, cell-based, FluxOR thallium flux, duplicate. Kir2.1-expressing cells, FluxOR thallium flux fluorescence; active compounds read low. Tl flux remaining, % of negative control (active compounds read low), % at 10 µM. shares compounds with KCNQ2 pot. AID 2032, 2009. 2,300 compounds, 41% hits;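 active = Primary-screen hit whose thallium flux fell at least 3 control SD below untreated wells in both duplicates, with normal baseline fluorescence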
Target sequence (P35561 whole entry, looked up): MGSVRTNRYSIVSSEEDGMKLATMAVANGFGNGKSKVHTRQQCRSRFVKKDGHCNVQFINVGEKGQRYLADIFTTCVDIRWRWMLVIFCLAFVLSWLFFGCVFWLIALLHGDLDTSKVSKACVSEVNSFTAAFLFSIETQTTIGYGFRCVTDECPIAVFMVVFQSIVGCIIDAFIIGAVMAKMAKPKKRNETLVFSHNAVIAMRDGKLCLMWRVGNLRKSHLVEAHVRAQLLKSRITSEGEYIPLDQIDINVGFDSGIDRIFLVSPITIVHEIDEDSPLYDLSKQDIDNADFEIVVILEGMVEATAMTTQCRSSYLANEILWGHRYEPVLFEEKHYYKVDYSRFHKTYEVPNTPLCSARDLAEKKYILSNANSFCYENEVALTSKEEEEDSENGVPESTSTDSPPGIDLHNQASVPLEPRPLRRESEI
HEK293 Tl flux: alters thallium flux in parental HEK293 cells, Kir2.1 counter-screen | FluxOR signal as % of negative control (100 = no effect), % at 10 µM | shares compounds with KCNQ2 pot | AID 2105 | FluxOR thallium flux fluorescence; 0% = unstimulated blank wells | 2,300 compounds, 19% hits;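 active = dye signal at least 3 control SD above or below untreated wells in both duplicates, raw fluorescence within 3, either direction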;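 note: percent is based on the flux ratio of peak minus minimum fluorescence over baseline F0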
CHO-K1 ctr: nonspecific thallium flux increase in parental CHO-K1, confirmation, counter-screen for KCNQ2 potentiator project, cell-based, FluxOR thallium flux, duplicate | shares compounds with KCNQ2 pot | parental CHO-K1 cells, FluxOR thallium flux fluorescence; zero = vehicle mean+3SD, 100% = vehicle-minus-blank window | activity increase over 3SD of controls, % at 10 µM | 1,200 compounds, 43% hits | AID 2282, 2010;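 active = signal rise of at least 3 SD above the untreated control mean, in both duplicate wells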;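 note: counter screen of KCNQ2 potentiator hits so any rise reflects channel-independent effects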
KCNQ1 sel pot: human KCNQ1 channel potentiation off-target, confirmation, selectivity assay for KCNQ2 potentiator project, cell-based, CHO, FluxOR thallium flux. shares compounds with KCNQ2 pot. CHO KCNQ1 stable, FluxOR thallium flux fluorescence; beyond 3SD, as % of vehicle-control signal. activation over 3SD threshold, % at 10 µM. 1,200 compounds, 28% hits;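 active = fluorescence ratio rise of at least 3 SD of vehicle wells above their mean, in both replicate wells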
KCNQ2 pot confirm: rat KCNQ2 channel potentiators, confirmation, cell-based, CHO, FluxOR thallium flux, duplicate; shares compounds with KCNQ2 pot; CHO-KCNQ2 cells, FluxOR thallium flux fluorescence; potentiation, less the hit threshold, % at 10 µM; 1,200 compounds, 68% hits;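 active = fluorescence ratio rising 3 SD or more over the vehicle control mean in both replicates, plus primary screen hit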;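 note: peak minus minimum thallium fluorescence divided by baseline after K/Tl stimulus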
Kir2-1 sel: mouse Kir2.1 channel activation off-target, confirmation, selectivity assay for KCNQ2 potentiator project, cell-based, HEK293, FluxOR thallium flux; 1,200 compounds, 2% hits; activity over 3SD threshold, % at 10 µM; shares compounds with KCNQ2 pot; HEK293 Kir2.1, FluxOR thallium flux fluorescence;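 active = fluorescence ratio rise of at least 3 SD above the vehicle-control mean, seen in both replicates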
KCNQ2 W236L MoA: potentiators of retigabine-insensitive KCNQ2 W236L, mechanism study for KCNQ2 potentiator project, cell-based, rat KCNQ2 W236L, CHO, automated patch clamp; shares compounds with KCNQ2 pot; automated patch clamp current; current increase over 3SD of negative controls (%), active compounds read high, % at 25 µM; 940 compounds, 10% hits;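 active = current increase at least 3 SD of the untreated controls above them in both duplicate recordings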
A number is an active result. Rows were chosen to be rich in hits. Some 1.6% of all compounds tested hit in one or more screens of this group.

For CCOc1ccc2nc(SC3CC(=O)N(c4ccc(C)cc4)C3=O)sc2c1 (stereo not given) the results were KCNQ2 inh inactive.
For COc1ccc(C(=O)NC(=S)N2CCC(C)CC2)cc1Br the results were KCNQ2 inh inactive, KCNQ2 pot 6.49, Kir21 conf inh inactive, HEK293 Tl flux 247.0%, CHO-K1 ctr inactive, KCNQ1 sel pot inactive, KCNQ2 pot confirm inactive, Kir2-1 sel inactive and KCNQ2 W236L MoA inactive.
O=C(CN(C(=O)CNC(=O)c1ccco1)c1cccc(F)c1)NC1CCCCC1 was read as KCNQ2 inh inactive.
Screening Clc1ccc2nc(C3CCN(Cc4ccccc4)CC3)[nH]c2c1 returned KCNQ2 inh inactive, Kir21 conf inh 41% and HEK293 Tl flux inactive.
`Oc1ccc(Br)cc1-c1cc(-c2ccco2)[nH]n1` gave KCNQ2 inh inactive.
For O=C(O)CC1(CC(=O)Nc2ccc3ccccc3n2)CCCCC1 the results were KCNQ2 inh inactive and KCNQ2 pot inactive.
Screening N=c1c2c(-c3ccccc3)c(-c3ccccc3)n(Cc3ccccc3)c2ncn1CCCn1ccnc1 returned KCNQ2 inh inactive, Kir21 conf inh inactive and HEK293 Tl flux inactive.
`c1ccc2cc(OCCOCCOc3ccc4ccccc4c3)ccc2c1` gave KCNQ2 inh inactive.
For Cc1ccccc1NC(=O)CSc1ccncc1 the results were KCNQ2 inh inactive.
CN(C)CCN(C(=O)c1ccc2ccccc2c1)c1nc2c(F)cccc2s1 was read as KCNQ2 inh inactive.
`CC(=O)CSc1ncnc2sc3c(c12)CCC(C)C3` (stereo not given) gave KCNQ2 inh inactive, KCNQ2 pot 15, Kir21 conf inh inactive, HEK293 Tl flux 455%, CHO-K1 ctr 1.6, KCNQ1 sel pot inactive, KCNQ2 pot confirm 93, Kir2-1 sel inactive and KCNQ2 W236L MoA inactive.
`CCOC(=O)c1c(NC(=O)C(NCCN(C)C)c2ccccc2)sc2c1CCCC2` (stereo not given) gave KCNQ2 inh inactive, Kir21 conf inh 42% and HEK293 Tl flux inactive.
For Cc1oc2cc(Br)c(O)c(Br)c2c1-c1ccccc1 the results were KCNQ2 inh inactive.
For CC1CCCC(n2c(=S)[nH]c3ccccc3c2=O)C1C (stereo not given) the results were KCNQ2 inh inactive, KCNQ2 pot 11, Kir21 conf inh inactive, HEK293 Tl flux inactive, CHO-K1 ctr inactive, KCNQ1 sel pot inactive, KCNQ2 pot confirm 6.8, Kir2-1 sel inactive and KCNQ2 W236L MoA inactive.
Screening CCCCN(CCCC)CCNC(=O)c1cn(CC)c2ccc(S(=O)(=O)N3CCCC3)cc2c1=O returned KCNQ2 inh inactive.
CCC(C(=O)NNC(=O)c1cnccn1)c1ccccc1 (stereo not given) was read as KCNQ2 inh inactive and KCNQ2 pot inactive.
For CCc1ccc(NC(=O)c2nc(S(=O)(=O)Cc3ccccc3)ncc2Cl)cc1 the results were KCNQ2 inh inactive and KCNQ2 pot inactive.
CCN(CC)CCN(C(=O)c1ccc2c(c1)CCCC2)c1nc2ccc(C)cc2s1 was read as KCNQ2 inh inactive.
`COc1ccc(C[C@H]2CN3C(=NC[C@@H]3Cc3ccccc3)N2CCNC(=O)CCC2CCCCC2)cc1` gave KCNQ2 inh inactive, Kir21 conf inh 40.0% and HEK293 Tl flux inactive.
For O=C(CCC1CCCCC1)Nc1c2c(nn1-c1ccc(F)cc1)CS(=O)C2 (stereo not given) the results were KCNQ2 inh inactive, KCNQ2 pot 10.5, Kir21 conf inh inactive, HEK293 Tl flux inactive, CHO-K1 ctr inactive, KCNQ1 sel pot 19.2, KCNQ2 pot confirm 47.3, Kir2-1 sel inactive and KCNQ2 W236L MoA inactive.
Cc1cc(C)c(S(=O)(=O)NCc2ccc3c(c2)OCO3)c(C)c1 was read as KCNQ2 inh inactive.
COc1cc(C(C2=C(O)CC(C)(C)CC2=O)C2C(=O)CC(C)(C)CC2=O)cc(OC)c1OC (stereo not given) was read as KCNQ2 inh inactive.
For COc1cccc(CNc2cccc3cccnc23)c1O the results were KCNQ2 inh inactive.
`Cc1cc(Br)ccc1OCC(=O)NNC(=O)C(=O)Nc1ccccc1` gave KCNQ2 inh inactive, KCNQ2 pot 11, Kir21 conf inh inactive, HEK293 Tl flux 228%, CHO-K1 ctr 70, KCNQ1 sel pot inactive, KCNQ2 pot confirm 36, Kir2-1 sel inactive and KCNQ2 W236L MoA inactive.
`O=C(CN1CCCC1)N1c2ccccc2Sc2ccccc21` gave KCNQ2 inh inactive and KCNQ2 pot inactive.
Screening O=C(O)c1ccc(S(=O)(=O)N2CCC(NC(=O)C3CCCCC3)CC2)cc1 returned KCNQ2 inh inactive and KCNQ2 pot inactive.
CC(C)C(NC(=O)CN1C(=O)c2ccccc2C1=O)c1ccccc1 (stereo not given) was read as KCNQ2 inh inactive.
For COc1ccccc1CCNC(=O)COc1cccc2c1OC(C)(C)C2 the results were KCNQ2 inh inactive, Kir21 conf inh 50% and HEK293 Tl flux 62%.
`Cc1ccc(NCN2C(=O)C3C4CCC(C4)C3C2=O)cc1` (stereo not given) gave KCNQ2 inh inactive, KCNQ2 pot 6.2, Kir21 conf inh inactive, HEK293 Tl flux inactive, CHO-K1 ctr inactive, KCNQ1 sel pot inactive, KCNQ2 pot confirm inactive and Kir2-1 sel inactive.
COc1ccc(C(=O)Nc2c(O)ccc3ccccc23)cc1OC was read as KCNQ2 inh inactive and KCNQ2 pot inactive.
